Bioassay records (PubChem)
Only some compounds are listed: those with a hit (about 27% of all), similar ones and a draw of the others.
CYP2C19 inhib – human CYP2C19 inhibition | CYP2C19 Supersomes, luciferin-H EGE luminescence, 30 min | inhibition, % at 5 µM | 96,000 tested, 21% active | AID 778;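 active = CYP2C19 inhibition above a set limit at 5 µM in the primary screen, cut at about 50% in these data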;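 note: plate controls were negative control wells for no effect and 2.5 mM tranylcypromine positive control for full effect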
CYP2C9 inh – blocks human cytochrome P450 2C9; 96,000 tested, 20% active; inhibition, % at 5 µM; CYP2C9 Supersomes, luciferin-H conversion, luminescence; P11712;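 active = blocking of liver enzyme CYP2C9 beyond about 50% at 5 µM, limit read from the data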
Target sequence (P11712 whole entry, looked up): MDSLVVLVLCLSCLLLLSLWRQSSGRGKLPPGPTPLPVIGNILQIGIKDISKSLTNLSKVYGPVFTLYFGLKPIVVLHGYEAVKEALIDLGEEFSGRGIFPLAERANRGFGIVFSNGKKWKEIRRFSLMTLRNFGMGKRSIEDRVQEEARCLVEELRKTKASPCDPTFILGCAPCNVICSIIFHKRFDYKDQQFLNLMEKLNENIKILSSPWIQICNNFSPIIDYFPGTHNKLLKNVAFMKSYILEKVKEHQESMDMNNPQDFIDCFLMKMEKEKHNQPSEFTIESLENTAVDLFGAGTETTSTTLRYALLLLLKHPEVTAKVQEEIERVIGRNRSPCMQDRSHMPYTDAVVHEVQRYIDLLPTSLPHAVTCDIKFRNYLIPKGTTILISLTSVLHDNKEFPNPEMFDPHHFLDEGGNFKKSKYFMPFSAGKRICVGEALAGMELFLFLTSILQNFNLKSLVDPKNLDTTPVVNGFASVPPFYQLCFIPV
CYP2C19 act – activators of human cytochrome P450 2C19 | recombinant CYP2C19, luciferin-H EGE luminescence; stronger effect = higher value; 0 = fully inhibited enzyme, 1 = untreated enzyme | 96,000 tested, under 10 active | activation factor at 5 µM | AID 1025;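 active = activation factor of at least 2 at 5 µM in the primary screen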;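 note: 0 = wells with 2.5 mM tranylcypromine and 1 = vehicle-only wells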
Cav32 inh – blocks human Cav3.2 T-type calcium channel; Cav3.2-expressing cells, Fluo-4 calcium fluorescence FDSS; stronger effect = lower value; 100,000 tested, 4% active; O95180; AID 449739; B-score at 10 µM;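 active = single-dose well whose peak fluorescence ratio is a statistical outlier from its plate by either plate-standardised score or position-corrected B-score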
CYP2C9 act – increases human cytochrome P450 2C9 activity | recombinant CYP2C9, luciferin-H conversion, luminescence; stronger effect = higher value; factor 1 = untreated enzyme, 0 = blocked | activation factor at 5 µM | 96,000 tested, 1.4% active | AID 1024;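 active = activation factor of 2 or more for CYP2C9 at a 5 µM dose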;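 note: 0 = sulfaphenazole-blocked wells and 1 = vehicle-only wells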
* = called active by the depositor; x = no result shown.

SMILES	CYP2C19 inhib	CYP2C9 inh	CYP2C19 act	Cav32 inh	CYP2C9 act
COc1ccc(N(CC(O)Cn2c3ccccc3c3ccccc32)S(=O)(=O)c2ccccc2)cc1 (stereo unspecified)	83*	70*	0.2	-0.39	0.3
CC1CN(C(=O)CSc2nnc(-c3ccncc3)n2-c2ccccc2)CC(C)O1 (stereo unspecified)	76*	24	0.2	0.018	0.8
Cc1ccc(Nc2nc(N)nc(CN3CCN(Cc4ccc5c(c4)OCO5)CC3)n2)c(C)c1	52*	38	0.5	-0.27	0.6
COn1c(-c2ccccc2)nc2ccc(Cl)cc21	23	15	0.8	x	0.9
CCOC(=O)COc1nc(Nc2ccccc2C)nc(N(C)C)n1	35	36	0.6	0.86	0.6
CCN(Cc1ccccc1)CC(O)COc1ccccc1 (stereo unspecified)	44	12	0.6	-0.34	0.9
CCN1C(=O)N[C@@H](c2ccc(Br)cc2)C(C(C)=O)=C1C	x	x	x	0.38	x
CCOC(=O)c1cnc(SC)nc1Oc1cccc(NC(=O)c2cccc(Cl)c2Cl)c1	14	74*	0.9	-2.7	0.3
COCCCNC(=O)CCn1c(=O)c2ccccc2n(CC(=O)Nc2ccc(C)cc2C)c1=O	78*	67*	0.2	0.04	0.3
COc1ccc(C(=O)Cc2ccc(OC)c(OC)c2)cc1	42	-17	0.6	0.44	1.2
Cc1ccc2sc(NC(=O)CSc3nc(C)cc(C)c3C#N)nc2c1	68*	68*	0.3	-0.053	0.3
CCOc1ccc(CC(C(N)=O)C(N)=O)cc1CN(C)C	-11	-5	1.1	1.3	1.1
O=C(O)C[C@H]1c2ccc(C(F)(F)F)cc2S(=O)(=O)N1C1CCCCC1	x	x	x	1.1	x
CCC(=O)N[C@@H]1CC(C(C)(C)NC(=O)CC)CC=C1C (stereo partly specified)	2	8	1	0.69	0.9
Cc1ccc(N2C(=O)CC3(CC4C=CC3C4)C2=O)cc1 (stereo unspecified)	37	81*	0.6	0.85	0.2
Cc1c(-c2cccs2)[n+](=O)c2c(n1[O-])CCCCC2	59*	49	0.4	0.88	0.5
Fc1ccc(CNc2ncnc3c2cnn3-c2ccccc2)cc1	19	58*	0.8	1.2	0.4
O=C(NCCSCc1ccccc1)c1cc(S(=O)(=O)N2CCOCC2)ccc1F	51*	70*	0.5	x	0.3
COc1cc(C2N=C(c3ccccc3)NO2)cc(Br)c1O (stereo unspecified)	87*	-7	0.1	-0.21	1.1
N#CCCN1CCN(Cn2c3ccccc3c3ccccc32)CC1	40	-20	0.6	0.073	1.2
c1ccc(-c2ccc(-c3cnc4n3CCCCC4)cc2)cc1	40	66*	0.6	-0.66	0.3
CCOc1ccc(C)cc1S(=O)(=O)n1ccc(C)n1	46	-130	0.5	x	2.3*
CCOC(=O)c1c(CN2CCOCC2)oc2ccc(OC)cc12	36	31	0.6	0.78	0.7
CCC(C)OC(=O)C1=C(C)NC2=C(C(=O)C(C(=O)OC)C(C)C2)C1c1ccc(N(C)C)cc1 (stereo unspecified)	15	40	0.8	-2.3	0.6
CCCOc1ccccc1C1C(C(=O)OC)=CN(C(C)C)C=C1C(=O)OC	89*	87*	0.1	x	0.1
SMILES	CYP2C19 inhib	CYP2C9 inh	CYP2C19 act	Cav32 inh	CYP2C9 act
CC(=O)Nc1ccc(S(=O)(=O)N(Cc2ccccc2)C(C)C)cc1	52*	67*	0.5	-1.1	0.3
COC(=O)C1=NN(c2ccc(C)cc2)C2(S1)SC(C(C)=O)=C(C)N2c1ccccc1 (stereo unspecified)	58*	59*	0.4	-3.1	0.4
CC(=O)NCCc1ccc(S(=O)(=O)NCc2ccc3c(c2)OCO3)cc1	61*	47	0.4	0.52	0.5
CCCCn1c(-c2nn(C)c(C)c2Cl)n[nH]c1=S	19	18	0.8	-0.13	0.8
CCN1C(=O)C(C)S/C1=N\S(=O)(=O)c1ccc(Cl)s1 (stereo unspecified)	70*	-16	0.3	-2	1.2
Clc1cccc(OCCn2cncn2)c1Cl	84*	-81	0.2	0.13	1.8
